Data reported in the supplement of paper PMC11732987, “Enantioselective OTUD7B fragment discovery through chemoproteomics screening and high-throughput optimisation” (Communications Chemistry, 2025).

Key:
Experiment in all cases: log2 ratio of Biotin-Ahx-Ub-VS probe labelling (fragment/DMSO); higher = less target engagement (more negative = stronger competition), active = hit call of the paper (q ≤ 0.05, log2 ratio ≤ -1)
Conditions in all cases: compound concentration: 200 uM; treatment time: 3 h
USP19 = target: T1, USP19 (UniProt O94966)
T1 sequence (whole entry): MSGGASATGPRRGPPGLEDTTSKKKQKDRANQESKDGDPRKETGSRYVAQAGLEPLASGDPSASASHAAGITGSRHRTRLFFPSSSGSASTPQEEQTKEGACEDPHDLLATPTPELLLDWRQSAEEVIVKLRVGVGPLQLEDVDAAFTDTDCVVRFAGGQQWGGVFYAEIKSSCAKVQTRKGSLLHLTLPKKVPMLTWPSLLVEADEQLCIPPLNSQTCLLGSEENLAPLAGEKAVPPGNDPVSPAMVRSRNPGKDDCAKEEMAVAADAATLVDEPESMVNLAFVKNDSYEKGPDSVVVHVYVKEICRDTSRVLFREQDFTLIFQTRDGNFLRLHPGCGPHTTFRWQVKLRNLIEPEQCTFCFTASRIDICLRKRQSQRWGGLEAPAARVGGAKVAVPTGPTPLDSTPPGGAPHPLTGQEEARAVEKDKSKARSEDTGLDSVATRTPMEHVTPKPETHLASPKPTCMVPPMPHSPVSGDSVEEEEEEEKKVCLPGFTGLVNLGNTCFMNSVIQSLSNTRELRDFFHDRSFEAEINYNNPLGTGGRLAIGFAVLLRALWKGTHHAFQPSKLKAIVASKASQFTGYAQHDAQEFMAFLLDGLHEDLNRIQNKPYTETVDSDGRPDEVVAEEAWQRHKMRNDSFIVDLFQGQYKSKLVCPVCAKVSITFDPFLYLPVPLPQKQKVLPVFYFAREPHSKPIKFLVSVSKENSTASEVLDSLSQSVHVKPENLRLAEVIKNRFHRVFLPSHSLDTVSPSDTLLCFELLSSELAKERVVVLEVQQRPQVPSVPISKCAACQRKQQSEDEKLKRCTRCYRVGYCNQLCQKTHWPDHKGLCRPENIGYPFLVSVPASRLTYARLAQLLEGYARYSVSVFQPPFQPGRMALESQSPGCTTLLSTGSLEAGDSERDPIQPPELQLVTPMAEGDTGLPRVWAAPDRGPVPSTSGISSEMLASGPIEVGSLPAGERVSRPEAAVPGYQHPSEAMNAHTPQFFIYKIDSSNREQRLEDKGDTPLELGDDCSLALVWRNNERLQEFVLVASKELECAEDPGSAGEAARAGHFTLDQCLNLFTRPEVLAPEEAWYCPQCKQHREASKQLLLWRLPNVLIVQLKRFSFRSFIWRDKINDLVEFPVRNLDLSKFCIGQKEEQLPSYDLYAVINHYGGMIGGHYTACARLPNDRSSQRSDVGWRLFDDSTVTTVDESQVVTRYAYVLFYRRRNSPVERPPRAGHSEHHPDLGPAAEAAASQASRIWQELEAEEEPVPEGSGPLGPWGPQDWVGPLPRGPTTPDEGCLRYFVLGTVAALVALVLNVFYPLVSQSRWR
Method in brief: (§1)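 HEK293T lysate, 495 µg per sample in Tris/CHAPS/IGEPAL buffer with protease inhibitors, was treated in triplicate with fragment at 200 µM or vehicle for 3 h and then with Biotin-Ahx-Ub-VS at 0.5 µM final for 1 h. Labelled DUBs were NeutrAvidin-enriched, digested with LysC and trypsin, and run by diaPASEF LC-MS/MS. Spectronaut label-free quantities were global-median-normalised, and values are average log2 fragment/vehicle ratios by unpaired t-test on proteins with ≥2 unique peptides.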

USP24 = USP24 (UniProt Q9UPU5)
Sequence of USP24 (Q9UPU5 whole entry): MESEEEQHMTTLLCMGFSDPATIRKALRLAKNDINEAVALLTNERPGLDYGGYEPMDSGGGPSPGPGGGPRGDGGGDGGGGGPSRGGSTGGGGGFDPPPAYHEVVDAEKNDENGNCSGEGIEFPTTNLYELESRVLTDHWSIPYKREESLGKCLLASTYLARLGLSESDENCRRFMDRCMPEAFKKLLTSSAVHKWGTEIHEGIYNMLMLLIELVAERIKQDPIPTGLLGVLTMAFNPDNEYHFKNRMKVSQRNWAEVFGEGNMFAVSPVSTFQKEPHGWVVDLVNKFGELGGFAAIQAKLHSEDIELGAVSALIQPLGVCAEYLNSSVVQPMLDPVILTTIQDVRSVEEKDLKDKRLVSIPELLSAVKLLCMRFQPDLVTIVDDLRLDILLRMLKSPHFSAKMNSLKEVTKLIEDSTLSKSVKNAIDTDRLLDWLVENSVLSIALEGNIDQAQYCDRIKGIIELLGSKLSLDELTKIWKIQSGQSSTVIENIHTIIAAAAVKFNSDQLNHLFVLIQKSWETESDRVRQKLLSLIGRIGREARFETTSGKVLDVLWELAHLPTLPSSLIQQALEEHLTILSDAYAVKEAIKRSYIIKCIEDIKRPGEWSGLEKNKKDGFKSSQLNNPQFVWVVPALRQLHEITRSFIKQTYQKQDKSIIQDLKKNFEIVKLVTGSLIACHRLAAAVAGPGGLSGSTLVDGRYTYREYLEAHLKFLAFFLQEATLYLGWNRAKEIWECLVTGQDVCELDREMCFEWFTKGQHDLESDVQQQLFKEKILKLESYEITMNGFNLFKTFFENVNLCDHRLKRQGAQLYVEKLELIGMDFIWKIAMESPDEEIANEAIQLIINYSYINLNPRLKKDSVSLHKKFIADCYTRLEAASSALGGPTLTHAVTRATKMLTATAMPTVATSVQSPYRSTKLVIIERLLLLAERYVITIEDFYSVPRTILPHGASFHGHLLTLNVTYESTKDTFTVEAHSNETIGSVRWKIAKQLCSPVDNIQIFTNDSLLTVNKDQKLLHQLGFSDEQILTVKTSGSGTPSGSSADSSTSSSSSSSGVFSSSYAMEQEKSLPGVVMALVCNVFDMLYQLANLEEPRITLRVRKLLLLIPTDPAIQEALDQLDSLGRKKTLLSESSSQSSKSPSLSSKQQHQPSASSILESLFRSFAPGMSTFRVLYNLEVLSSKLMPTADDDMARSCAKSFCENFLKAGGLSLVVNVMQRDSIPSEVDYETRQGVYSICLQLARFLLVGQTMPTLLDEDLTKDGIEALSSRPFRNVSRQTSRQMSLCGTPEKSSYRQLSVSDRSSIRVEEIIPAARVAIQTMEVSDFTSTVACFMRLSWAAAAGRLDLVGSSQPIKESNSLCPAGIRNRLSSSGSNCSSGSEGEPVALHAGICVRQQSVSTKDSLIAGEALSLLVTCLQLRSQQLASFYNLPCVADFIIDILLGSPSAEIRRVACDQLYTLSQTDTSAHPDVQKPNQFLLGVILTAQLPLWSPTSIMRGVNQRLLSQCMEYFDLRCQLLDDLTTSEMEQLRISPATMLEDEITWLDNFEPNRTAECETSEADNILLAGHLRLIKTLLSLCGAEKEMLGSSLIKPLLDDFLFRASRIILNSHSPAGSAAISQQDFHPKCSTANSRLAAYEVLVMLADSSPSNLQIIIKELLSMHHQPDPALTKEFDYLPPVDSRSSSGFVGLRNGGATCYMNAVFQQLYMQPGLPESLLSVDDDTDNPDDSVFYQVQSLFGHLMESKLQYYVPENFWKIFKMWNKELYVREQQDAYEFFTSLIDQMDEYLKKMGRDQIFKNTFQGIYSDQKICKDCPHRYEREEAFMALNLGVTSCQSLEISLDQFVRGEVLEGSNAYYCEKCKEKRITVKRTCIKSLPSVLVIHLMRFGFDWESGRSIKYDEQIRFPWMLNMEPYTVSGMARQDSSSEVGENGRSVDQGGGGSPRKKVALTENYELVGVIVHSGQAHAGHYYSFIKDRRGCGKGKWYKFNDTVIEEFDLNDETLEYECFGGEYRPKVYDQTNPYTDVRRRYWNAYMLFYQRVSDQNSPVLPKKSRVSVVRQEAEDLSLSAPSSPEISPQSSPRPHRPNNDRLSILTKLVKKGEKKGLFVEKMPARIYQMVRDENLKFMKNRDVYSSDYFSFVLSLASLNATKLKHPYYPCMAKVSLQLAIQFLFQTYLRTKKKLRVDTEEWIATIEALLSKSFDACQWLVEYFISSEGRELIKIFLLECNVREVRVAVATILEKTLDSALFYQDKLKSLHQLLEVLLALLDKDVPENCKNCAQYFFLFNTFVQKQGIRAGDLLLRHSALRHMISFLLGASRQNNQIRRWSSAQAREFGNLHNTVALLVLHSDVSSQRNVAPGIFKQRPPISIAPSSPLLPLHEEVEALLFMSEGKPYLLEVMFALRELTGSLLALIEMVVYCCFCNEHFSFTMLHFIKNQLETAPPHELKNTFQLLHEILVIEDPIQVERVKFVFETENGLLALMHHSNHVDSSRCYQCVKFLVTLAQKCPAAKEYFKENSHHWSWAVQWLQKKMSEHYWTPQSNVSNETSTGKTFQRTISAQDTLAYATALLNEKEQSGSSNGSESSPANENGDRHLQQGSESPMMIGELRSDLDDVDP
Method in brief: as §1

USP25 = target: T2, USP25 (UniProt Q9UHP3)
T2 sequence (whole entry): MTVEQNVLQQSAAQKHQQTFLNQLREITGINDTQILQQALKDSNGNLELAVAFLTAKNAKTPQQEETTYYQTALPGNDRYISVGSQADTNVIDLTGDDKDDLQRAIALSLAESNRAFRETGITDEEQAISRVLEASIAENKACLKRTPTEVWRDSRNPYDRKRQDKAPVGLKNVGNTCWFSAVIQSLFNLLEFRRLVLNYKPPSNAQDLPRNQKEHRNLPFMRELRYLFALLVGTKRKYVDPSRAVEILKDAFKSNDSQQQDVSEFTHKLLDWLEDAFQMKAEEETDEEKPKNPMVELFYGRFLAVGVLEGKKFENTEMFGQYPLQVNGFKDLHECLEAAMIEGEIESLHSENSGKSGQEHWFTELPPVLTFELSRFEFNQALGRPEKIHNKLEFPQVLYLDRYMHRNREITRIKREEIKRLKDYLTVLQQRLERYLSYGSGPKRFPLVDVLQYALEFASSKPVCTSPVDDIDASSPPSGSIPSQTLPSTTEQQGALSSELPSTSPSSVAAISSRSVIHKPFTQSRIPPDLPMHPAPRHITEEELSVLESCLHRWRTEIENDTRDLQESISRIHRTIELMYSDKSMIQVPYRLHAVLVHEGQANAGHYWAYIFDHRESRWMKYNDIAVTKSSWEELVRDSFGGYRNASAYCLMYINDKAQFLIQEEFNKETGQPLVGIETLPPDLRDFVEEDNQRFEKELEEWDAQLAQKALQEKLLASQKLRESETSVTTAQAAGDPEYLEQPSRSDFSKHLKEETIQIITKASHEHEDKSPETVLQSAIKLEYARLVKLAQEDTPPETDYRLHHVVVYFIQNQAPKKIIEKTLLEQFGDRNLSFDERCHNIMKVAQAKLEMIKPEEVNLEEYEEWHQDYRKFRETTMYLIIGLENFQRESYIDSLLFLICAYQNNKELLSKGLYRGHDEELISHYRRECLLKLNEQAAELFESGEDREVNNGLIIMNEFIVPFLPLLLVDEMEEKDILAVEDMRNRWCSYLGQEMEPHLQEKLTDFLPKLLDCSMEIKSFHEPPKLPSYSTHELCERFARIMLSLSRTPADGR
Method in brief: as §1

USP28 = target: T3, USP28 (UniProt Q96RU2)
T3 sequence (whole entry): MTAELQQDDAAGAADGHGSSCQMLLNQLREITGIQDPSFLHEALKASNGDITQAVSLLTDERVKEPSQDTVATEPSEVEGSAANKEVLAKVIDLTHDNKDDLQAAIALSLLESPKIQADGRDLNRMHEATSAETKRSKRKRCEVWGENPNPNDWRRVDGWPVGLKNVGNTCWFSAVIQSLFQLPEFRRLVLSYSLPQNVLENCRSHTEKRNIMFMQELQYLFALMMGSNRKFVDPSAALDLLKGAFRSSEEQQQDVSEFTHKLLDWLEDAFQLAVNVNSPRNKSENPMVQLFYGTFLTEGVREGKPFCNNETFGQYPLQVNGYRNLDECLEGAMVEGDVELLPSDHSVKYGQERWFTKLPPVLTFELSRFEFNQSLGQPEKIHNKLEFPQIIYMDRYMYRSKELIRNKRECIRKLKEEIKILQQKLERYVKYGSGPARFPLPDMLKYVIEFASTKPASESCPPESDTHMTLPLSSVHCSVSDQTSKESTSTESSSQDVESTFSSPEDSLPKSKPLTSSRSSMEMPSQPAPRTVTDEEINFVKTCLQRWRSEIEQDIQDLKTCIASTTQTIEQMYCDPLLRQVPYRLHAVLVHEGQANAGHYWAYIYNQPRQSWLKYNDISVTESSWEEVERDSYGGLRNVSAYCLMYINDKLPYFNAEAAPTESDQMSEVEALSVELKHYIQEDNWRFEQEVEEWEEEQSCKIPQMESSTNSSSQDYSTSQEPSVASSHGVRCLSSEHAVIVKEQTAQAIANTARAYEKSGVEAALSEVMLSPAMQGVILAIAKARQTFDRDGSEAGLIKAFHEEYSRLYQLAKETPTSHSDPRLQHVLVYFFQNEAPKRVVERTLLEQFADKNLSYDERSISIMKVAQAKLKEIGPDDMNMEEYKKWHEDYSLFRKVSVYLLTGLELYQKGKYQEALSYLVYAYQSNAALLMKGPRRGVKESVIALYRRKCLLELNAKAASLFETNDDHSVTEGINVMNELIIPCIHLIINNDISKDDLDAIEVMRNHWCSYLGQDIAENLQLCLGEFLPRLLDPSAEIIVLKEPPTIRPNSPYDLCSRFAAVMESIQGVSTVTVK
Method in brief: as §1

Measured: log2 ratio of Biotin-Ahx-Ub-VS probe labelling

O=C(CCl)N1CCCCCC1c1ncon1 (centres undefined)
inactive: USP19 -0.0696 | USP24 -0.257 | USP25 -0.435 | USP28 -0.35
